Results as given in the supplement of paper PMC11732987, “Enantioselective OTUD7B fragment discovery through chemoproteomics screening and high-throughput optimisation” (Communications Chemistry, 2025).

Columns and labels:
Experiment in all cases: log2 ratio of Biotin-Ahx-Ub-VS probe labelling (fragment/DMSO); higher = less target engagement (more negative = stronger competition), active = hit call of the paper (q ≤ 0.05, log2 ratio ≤ -1)
Conditions in all cases: compound concentration: 200 uM; treatment time: 3 h
ALG13 = target: T1, ALG13 (UniProt Q9NP73)
T1 sequence (whole entry): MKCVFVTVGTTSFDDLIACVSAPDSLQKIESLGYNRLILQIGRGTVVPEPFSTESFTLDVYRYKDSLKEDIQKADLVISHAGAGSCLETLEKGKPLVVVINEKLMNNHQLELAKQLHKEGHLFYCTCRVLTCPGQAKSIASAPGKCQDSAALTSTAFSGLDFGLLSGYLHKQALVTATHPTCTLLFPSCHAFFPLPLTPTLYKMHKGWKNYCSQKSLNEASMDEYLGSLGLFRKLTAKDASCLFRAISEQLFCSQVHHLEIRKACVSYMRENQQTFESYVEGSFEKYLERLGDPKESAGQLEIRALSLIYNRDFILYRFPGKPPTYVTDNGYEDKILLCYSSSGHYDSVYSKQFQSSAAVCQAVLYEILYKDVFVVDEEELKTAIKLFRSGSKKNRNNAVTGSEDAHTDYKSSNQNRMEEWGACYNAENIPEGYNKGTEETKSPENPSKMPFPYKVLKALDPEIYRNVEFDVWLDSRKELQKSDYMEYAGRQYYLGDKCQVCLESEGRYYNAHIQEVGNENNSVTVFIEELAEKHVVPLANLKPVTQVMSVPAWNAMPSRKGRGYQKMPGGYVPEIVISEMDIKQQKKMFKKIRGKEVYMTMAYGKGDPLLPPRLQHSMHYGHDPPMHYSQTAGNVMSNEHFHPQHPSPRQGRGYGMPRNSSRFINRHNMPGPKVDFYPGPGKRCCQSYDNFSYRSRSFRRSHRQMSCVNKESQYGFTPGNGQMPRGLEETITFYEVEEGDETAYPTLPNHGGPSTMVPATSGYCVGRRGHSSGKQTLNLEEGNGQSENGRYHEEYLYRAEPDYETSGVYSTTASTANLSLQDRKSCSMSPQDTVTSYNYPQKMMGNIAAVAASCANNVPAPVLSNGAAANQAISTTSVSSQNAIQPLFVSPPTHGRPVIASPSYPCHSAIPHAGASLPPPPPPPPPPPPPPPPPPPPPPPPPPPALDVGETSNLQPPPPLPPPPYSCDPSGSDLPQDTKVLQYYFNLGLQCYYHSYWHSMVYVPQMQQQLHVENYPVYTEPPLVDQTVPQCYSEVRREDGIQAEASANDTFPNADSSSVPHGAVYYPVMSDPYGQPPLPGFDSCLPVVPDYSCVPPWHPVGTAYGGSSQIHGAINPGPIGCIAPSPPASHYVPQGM
In short: (§1)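 Fragment (200 µM) or vehicle was incubated for 3 h with triplicate HEK293T lysate samples of 495 µg, which were then treated with Biotin-Ahx-Ub-VS at 0.5 µM final for 1 h. Labelled DUBs were enriched on NeutrAvidin, digested with LysC and trypsin, and analysed by diaPASEF LC-MS/MS. Values are average log2 fragment/vehicle ratios from an unpaired t-test on global-median-normalised Spectronaut label-free quantities, using proteins with ≥2 unique peptides.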

ATXN3 = ATXN3 (UniProt P54252)
In short: as §1

BAP1 = target: T2, BAP1 (UniProt Q92560)
T2 sequence (whole entry): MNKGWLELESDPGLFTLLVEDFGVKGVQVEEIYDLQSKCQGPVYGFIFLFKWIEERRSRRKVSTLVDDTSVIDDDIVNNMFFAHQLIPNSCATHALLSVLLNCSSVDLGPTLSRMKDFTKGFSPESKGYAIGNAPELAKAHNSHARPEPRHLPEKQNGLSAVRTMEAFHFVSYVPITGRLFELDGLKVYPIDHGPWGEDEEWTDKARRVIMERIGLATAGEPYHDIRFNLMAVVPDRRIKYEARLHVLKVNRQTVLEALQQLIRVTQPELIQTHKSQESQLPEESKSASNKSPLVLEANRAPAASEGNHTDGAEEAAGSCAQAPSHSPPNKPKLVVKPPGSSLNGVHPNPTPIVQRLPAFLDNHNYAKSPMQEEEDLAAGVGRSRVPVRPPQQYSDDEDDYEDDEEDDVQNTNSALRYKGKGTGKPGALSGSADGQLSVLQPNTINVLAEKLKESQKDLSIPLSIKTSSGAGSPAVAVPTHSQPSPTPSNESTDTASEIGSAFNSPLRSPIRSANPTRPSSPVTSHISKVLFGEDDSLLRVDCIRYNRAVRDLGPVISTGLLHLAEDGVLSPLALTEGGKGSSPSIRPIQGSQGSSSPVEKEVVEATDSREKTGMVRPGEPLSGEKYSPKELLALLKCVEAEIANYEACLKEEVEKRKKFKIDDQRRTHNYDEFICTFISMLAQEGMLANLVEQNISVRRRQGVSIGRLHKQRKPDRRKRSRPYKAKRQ
In short: as §1

EIF3F = EIF3F (UniProt O00303)
In short: as §1

EIF3H = EIF3H (UniProt O15372)
In short: as §1

FAM105A = target: T3, FAM105A (UniProt Q9NUU6)
T3 sequence (whole entry): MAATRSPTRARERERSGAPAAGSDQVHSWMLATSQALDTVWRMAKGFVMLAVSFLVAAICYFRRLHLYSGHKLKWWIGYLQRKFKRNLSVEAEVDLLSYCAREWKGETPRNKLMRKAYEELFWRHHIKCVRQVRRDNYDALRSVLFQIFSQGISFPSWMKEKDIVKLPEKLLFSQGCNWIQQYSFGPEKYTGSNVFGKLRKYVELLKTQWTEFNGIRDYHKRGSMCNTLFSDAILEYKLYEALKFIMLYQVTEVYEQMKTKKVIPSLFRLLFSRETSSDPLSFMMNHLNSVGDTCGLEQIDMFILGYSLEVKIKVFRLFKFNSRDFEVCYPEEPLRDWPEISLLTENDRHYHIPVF
In short: as §1

OTUB1 = OTUB1 (UniProt Q96FW1)
In short: as §1

OTUD4 = target: T4, OTUD4 (UniProt Q01804)
T4 sequence (whole entry): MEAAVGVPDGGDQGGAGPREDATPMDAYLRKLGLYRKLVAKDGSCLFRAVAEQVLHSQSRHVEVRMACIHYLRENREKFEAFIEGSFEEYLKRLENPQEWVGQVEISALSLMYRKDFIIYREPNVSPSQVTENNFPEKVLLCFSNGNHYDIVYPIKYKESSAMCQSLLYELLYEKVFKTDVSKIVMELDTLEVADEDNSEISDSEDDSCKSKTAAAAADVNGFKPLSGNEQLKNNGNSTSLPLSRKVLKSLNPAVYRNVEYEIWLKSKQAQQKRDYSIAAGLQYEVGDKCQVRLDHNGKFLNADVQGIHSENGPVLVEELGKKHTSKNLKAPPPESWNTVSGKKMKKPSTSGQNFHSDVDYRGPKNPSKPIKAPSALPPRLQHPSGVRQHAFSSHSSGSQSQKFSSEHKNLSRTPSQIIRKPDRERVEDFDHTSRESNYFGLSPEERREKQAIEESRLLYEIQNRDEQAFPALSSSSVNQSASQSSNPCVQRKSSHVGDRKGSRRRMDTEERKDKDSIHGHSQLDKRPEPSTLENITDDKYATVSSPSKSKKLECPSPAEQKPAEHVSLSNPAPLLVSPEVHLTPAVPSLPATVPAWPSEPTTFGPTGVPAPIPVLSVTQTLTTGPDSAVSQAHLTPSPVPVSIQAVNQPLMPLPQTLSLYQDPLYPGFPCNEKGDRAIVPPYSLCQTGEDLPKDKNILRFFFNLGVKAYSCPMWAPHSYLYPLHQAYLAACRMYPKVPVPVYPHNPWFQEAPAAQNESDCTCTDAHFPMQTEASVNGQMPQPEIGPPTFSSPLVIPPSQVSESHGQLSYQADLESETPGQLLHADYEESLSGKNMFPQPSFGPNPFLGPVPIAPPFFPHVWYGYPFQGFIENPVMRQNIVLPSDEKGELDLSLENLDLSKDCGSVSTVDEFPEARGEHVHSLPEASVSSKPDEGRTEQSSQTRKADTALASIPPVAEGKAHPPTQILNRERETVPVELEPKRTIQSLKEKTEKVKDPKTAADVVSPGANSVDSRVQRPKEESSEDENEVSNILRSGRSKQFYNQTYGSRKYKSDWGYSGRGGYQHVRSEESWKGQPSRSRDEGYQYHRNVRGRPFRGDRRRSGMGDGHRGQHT
In short: as §1

OTUD5 = target: T5, OTUD5 (UniProt Q96G74)
T5 sequence (whole entry): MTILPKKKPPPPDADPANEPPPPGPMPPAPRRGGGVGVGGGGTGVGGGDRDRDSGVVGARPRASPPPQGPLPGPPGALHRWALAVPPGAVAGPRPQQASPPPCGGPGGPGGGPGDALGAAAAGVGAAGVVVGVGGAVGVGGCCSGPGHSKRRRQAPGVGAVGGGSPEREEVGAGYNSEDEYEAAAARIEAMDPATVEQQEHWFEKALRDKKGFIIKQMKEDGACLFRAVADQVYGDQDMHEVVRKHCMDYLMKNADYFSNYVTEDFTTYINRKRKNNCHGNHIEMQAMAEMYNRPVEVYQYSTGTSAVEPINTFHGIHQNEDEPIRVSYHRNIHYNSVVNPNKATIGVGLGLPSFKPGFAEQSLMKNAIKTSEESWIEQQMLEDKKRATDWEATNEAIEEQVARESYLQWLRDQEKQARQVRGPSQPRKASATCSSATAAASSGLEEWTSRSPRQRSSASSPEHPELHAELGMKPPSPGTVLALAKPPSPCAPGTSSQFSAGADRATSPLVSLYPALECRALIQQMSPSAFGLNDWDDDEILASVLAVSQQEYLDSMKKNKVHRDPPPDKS
In short: as §1

Measured: log2 ratio of Biotin-Ahx-Ub-VS probe labelling

Chain of ATXN3 (P54252 whole entry): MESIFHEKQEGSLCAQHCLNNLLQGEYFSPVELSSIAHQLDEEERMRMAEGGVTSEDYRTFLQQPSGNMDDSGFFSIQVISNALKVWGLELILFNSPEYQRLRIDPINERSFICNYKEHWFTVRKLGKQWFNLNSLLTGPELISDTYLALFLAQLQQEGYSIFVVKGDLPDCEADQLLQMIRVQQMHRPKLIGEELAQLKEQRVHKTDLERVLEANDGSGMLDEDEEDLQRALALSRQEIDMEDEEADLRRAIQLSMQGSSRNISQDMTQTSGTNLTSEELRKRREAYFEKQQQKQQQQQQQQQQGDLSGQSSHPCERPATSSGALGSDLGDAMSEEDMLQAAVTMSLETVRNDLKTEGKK
Chain of OTUB1 (Q96FW1 whole entry): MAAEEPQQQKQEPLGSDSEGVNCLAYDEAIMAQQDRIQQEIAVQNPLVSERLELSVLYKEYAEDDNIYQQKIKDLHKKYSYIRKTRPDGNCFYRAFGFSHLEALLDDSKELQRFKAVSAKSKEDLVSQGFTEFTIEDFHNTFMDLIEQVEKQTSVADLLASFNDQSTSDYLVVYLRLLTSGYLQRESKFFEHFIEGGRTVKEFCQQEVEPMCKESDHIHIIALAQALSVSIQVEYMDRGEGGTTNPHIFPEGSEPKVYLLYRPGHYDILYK
Chain of EIF3H (O15372 whole entry): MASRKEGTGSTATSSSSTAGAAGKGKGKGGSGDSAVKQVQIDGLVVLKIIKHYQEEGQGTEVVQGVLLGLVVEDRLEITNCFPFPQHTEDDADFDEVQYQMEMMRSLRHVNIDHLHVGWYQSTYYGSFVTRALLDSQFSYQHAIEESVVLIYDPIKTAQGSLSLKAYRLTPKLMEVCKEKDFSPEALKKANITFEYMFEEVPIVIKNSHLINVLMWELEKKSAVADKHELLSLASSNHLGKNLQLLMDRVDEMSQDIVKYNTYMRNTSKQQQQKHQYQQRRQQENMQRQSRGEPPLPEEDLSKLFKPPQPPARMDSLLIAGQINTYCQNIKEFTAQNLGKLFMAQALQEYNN
Chain of EIF3F (O00303 whole entry): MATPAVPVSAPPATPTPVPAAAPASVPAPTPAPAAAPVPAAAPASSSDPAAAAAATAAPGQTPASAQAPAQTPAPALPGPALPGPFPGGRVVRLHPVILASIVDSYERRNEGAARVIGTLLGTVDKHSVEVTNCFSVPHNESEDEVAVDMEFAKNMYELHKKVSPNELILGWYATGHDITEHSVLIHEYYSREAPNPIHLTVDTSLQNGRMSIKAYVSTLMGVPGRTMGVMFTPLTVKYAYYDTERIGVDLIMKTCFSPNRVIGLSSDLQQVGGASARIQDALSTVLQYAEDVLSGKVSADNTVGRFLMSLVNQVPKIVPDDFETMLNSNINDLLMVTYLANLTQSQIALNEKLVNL

O=C(CCl)Nc1ccc(F)cc1Cl
active: BAP1 -3.7
inactive: ALG13 -0.23 | ATXN3 -0.598 | EIF3F -0.37 | EIF3H 0.131 | FAM105A 0.0383 | OTUB1 -0.452 | OTUD4 -0.578 | OTUD5 -0.8
